About 8,800 targets were measured; listed, in parts, are those with a hit and a random draw of the rest. About 0.5% of all pairs of compound and target were hits.

Sequence of UniProt Q12972 (Q12972 whole entry, looked up): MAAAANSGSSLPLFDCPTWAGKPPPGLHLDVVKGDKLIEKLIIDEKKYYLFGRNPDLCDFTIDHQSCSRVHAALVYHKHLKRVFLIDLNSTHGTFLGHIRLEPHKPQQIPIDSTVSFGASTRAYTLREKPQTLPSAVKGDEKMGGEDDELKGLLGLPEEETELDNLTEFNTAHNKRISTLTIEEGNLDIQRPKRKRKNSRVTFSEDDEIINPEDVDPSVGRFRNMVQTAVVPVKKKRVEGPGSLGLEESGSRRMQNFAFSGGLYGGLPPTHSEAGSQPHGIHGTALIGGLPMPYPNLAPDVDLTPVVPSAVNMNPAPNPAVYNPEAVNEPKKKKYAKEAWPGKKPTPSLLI
Sequence of UniProt Q99541 (Q99541 whole entry, looked up): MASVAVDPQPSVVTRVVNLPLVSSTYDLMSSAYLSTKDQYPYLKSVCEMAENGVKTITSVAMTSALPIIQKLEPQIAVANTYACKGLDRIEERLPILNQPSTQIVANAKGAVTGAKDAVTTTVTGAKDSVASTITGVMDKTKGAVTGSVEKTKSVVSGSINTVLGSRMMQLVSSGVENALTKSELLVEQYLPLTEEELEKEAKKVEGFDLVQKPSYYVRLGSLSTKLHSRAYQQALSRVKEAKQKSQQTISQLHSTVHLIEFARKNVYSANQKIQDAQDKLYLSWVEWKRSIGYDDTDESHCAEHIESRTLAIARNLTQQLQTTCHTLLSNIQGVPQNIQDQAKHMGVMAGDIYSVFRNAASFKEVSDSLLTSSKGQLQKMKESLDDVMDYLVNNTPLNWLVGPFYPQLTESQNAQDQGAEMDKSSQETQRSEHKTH
Sequence of UniProt P09884 (P09884 whole entry, looked up): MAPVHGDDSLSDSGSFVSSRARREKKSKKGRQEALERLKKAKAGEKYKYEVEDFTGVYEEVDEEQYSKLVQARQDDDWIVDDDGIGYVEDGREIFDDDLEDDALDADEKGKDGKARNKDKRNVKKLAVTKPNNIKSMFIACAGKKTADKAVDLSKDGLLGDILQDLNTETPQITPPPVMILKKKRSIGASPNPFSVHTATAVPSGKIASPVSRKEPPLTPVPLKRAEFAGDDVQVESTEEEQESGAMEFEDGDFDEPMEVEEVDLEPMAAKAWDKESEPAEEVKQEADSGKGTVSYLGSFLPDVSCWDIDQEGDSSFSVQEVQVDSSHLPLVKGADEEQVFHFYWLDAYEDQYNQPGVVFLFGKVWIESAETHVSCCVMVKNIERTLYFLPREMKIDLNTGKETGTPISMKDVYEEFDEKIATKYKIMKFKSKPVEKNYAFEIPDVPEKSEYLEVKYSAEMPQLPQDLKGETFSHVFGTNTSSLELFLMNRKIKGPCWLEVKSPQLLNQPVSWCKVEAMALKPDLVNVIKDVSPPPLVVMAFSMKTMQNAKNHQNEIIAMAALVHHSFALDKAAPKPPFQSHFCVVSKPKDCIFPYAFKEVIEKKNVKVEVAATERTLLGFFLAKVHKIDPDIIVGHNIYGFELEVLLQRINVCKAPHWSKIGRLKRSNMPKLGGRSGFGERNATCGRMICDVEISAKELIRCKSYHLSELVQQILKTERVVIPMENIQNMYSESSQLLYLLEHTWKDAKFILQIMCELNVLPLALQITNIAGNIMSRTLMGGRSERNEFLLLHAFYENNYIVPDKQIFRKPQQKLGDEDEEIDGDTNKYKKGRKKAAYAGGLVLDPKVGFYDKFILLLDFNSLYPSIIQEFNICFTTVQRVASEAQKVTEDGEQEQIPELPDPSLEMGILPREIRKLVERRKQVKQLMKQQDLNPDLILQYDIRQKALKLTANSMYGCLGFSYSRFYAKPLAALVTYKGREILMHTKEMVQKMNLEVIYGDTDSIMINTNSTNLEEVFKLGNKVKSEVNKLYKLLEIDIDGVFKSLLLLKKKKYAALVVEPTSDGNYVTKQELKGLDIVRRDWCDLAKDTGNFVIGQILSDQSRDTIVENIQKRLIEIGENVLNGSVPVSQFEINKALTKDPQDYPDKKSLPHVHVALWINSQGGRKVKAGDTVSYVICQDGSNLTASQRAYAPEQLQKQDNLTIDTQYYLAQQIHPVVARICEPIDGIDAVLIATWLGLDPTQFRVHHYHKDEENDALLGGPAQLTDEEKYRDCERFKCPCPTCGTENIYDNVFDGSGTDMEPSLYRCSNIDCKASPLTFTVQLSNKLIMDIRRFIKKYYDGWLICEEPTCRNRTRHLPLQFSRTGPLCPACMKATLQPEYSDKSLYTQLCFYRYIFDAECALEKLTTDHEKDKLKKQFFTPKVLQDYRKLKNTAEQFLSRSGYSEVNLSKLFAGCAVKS
Sequence of UniProt Q9BRX2 (Q9BRX2 whole entry, looked up): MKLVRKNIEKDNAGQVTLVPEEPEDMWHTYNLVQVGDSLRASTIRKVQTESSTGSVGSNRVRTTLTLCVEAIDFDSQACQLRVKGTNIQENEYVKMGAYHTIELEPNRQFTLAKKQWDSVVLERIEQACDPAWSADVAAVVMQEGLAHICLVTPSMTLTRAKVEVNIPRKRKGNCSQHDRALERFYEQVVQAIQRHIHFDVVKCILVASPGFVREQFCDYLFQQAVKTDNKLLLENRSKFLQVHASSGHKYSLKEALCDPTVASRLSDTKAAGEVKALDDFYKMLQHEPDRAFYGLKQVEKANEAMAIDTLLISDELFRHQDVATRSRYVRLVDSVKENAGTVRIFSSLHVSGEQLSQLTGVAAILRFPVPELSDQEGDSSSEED
Sequence of UniProt P14314 (P14314 whole entry, looked up): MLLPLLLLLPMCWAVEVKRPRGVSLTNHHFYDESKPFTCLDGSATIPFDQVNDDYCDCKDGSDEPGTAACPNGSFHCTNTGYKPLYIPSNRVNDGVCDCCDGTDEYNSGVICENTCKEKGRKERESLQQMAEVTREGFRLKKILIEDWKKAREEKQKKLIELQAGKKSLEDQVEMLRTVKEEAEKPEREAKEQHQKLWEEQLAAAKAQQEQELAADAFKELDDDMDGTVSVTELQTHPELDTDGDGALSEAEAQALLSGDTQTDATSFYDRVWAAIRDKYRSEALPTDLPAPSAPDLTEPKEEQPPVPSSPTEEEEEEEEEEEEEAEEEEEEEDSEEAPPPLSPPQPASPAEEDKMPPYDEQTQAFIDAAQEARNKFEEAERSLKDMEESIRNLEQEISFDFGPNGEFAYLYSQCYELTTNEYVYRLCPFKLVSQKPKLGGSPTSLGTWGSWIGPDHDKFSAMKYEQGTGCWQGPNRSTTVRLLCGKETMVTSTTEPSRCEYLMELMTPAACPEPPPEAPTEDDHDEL
Sequence of UniProt Q8N8N7 (Q8N8N7 whole entry, looked up): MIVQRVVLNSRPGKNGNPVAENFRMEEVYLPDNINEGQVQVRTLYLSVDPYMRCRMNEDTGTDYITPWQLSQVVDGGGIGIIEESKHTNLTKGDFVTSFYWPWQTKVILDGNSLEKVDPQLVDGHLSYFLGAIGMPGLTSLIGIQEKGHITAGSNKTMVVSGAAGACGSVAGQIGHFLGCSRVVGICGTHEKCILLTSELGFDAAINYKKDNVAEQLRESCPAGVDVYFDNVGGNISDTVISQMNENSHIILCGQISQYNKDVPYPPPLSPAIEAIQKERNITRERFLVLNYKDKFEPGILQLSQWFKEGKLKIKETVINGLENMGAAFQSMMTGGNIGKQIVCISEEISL
Sequence of UniProt Q8IZ21 (Q8IZ21 whole entry, looked up): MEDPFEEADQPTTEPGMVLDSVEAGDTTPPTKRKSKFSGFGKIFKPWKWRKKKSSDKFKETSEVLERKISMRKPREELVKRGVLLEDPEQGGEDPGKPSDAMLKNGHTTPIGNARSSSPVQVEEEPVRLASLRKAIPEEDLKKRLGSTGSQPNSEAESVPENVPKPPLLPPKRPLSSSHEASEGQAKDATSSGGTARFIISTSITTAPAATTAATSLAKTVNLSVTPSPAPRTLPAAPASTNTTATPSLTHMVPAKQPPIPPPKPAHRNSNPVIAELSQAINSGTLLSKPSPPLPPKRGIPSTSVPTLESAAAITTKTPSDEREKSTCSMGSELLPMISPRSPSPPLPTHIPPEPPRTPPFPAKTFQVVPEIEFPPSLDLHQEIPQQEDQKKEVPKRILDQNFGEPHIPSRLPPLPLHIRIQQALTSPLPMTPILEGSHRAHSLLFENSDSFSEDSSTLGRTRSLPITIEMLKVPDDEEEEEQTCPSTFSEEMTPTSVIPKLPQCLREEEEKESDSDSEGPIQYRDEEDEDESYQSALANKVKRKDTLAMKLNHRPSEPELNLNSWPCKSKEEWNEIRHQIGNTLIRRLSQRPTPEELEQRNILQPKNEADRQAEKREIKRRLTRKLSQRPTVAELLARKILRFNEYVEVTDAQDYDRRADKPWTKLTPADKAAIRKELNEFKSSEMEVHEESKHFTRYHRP
Sequence of UniProt Q10713 (Q10713 whole entry, looked up): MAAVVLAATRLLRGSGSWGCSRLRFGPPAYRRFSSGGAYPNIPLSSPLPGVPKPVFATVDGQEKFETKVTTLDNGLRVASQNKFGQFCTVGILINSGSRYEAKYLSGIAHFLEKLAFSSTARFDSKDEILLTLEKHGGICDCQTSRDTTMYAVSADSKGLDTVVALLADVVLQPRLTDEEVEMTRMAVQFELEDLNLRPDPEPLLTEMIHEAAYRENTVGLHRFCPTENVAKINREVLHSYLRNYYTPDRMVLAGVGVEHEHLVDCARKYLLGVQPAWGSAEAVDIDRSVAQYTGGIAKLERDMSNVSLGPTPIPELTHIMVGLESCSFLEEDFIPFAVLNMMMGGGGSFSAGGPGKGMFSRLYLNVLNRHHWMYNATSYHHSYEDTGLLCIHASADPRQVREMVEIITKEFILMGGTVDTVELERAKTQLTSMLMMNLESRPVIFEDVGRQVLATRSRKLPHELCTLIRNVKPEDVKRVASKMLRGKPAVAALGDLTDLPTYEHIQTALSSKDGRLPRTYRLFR
Sequence of UniProt Q9HBH1 (Q9HBH1 whole entry, looked up): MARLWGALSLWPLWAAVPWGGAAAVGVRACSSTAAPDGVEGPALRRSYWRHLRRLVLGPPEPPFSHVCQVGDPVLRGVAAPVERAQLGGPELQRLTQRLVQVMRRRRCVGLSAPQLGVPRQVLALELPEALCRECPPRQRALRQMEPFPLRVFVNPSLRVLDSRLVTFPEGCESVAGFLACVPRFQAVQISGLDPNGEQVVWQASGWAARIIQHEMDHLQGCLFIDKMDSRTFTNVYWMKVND

Compound in the first assay: CCN(CCCOc1ccc2c(Nc3cc(CC(=O)Nc4cccc(F)c4)[nH]n3)ncnc2c1)CCOP(=O)(O)O [barasertib]
Kind of assay: log2 fold change, soluble protein after heating vs DMSO (PISA); higher = thermal stabilisation; K562 lysate, 10 uM; active = over 0.2 and 3.5 SD of the protein, either way, in both replicates (recomputed). The procedure, abridged: (§1)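 A 30 min treatment with 10 μM compound was applied to crude K562 extract at 1 mg/mL protein in PBS pH 7.4 with 1 mM MgCl2. Heating for 3 min spanned 48°C-58°C, after which aliquots were pooled, adjusted to 0.5% NP-40 at 4°C and spun at 21,000xg for 90 min. TMTpro 16plex LC-MS/MS of the supernatant, with channel sums equalised, gave values recorded as log-two fold change in thermal stability against solvent controls, from duplicates.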
Consider PDCD10 (UniProt Q9BUL8), for which the log2 fold change was 0.006 (inactive).
Turning to PGPEP1 (UniProt Q9NXJ5), the log2 fold change was -0.036 (inactive).
PRIM1 (UniProt P49642): the log2 fold change was 0.031 (inactive).
Turning to PPP1R8 (UniProt Q12972), the log2 fold change was -0.032 (inactive).
Take PELO (UniProt Q9BRX2): the log2 fold change was 0.037 (inactive).
For the target PDCD6IP isoform 2 (UniProt Q8WUM4), the log2 fold change is -0.008 (inactive).
On the same count and under the same terms, the figure for PTGES2 (UniProt Q9H7Z7) is -0.107 (inactive); for PYURF (UniProt Q96I23) it is -0.049 (inactive); for PMPCA (UniProt Q10713) it is -0.014 (inactive).
Turning to POLA1 (UniProt P09884), the log2 fold change was 0.042 (inactive).
The same measure, in the same setting: as for PHKG2 (UniProt P15735), the figure is 0.126 (inactive).
For PRKACB isoform 2 (UniProt P22694), the log2 fold change was 0.013 (inactive).
For POLB (UniProt P06746), the log2 fold change was -0.029 (inactive).
Same read-out and setting: the figure for PTPN1 (UniProt P18031) is 0.042 (inactive); for PRPH isoform 2 (UniProt P41219) it is -0.13 (inactive); for PKN1 isoform 2 (UniProt Q16512) it is -0.006 (inactive).
In the case of PPP4R2 (UniProt Q9NY27), the log2 fold change was -0.041 (inactive).
PEF1 (UniProt Q9UBV8): the log2 fold change was 0.189 (inactive).
As for PXMP4 (UniProt Q9Y6I8), the log2 fold change was 0.04 (inactive).
Regarding POLR3E (UniProt Q9NVU0), the log2 fold change was 0.003 (inactive).
Same read-out and setting: the figure for PRKRA (UniProt O75569) is -0.042 (inactive).
Turning to PTK2 (UniProt Q05397), the log2 fold change was -0.015 (inactive).
Turning to PLIN2 (UniProt Q99541), the log2 fold change was 0.073 (inactive).
Regarding PHACTR4 isoform 2 (UniProt Q8IZ21), the log2 fold change is -0.008 (inactive).
Same read-out and setting: the figure for PTGR2 (UniProt Q8N8N7) is -0.022 (inactive).
As to PRMT5 (UniProt O14744), the log2 fold change is -0.007 (inactive).
On to PCYT1B (UniProt Q9Y5K3), for which the log2 fold change was 0.012 (inactive).
On to POC5 (UniProt Q8NA72), for which the log2 fold change was 0.014 (inactive).
On the same count and under the same terms, the figure for PFKP (UniProt Q01813) is 0.018 (inactive); for PDF (UniProt Q9HBH1) it is 0.028 (inactive); for PYCR2 (UniProt Q96C36) it is 0.006 (inactive).
PDE2A (UniProt O00408): the log2 fold change is -0.015 (inactive).
For the target PRKACA (UniProt P17612), the log2 fold change is 0.006 (inactive).
Turning to PTPN2 (UniProt P17706), the log2 fold change is 0.051 (inactive).
Turning to PPFIA2 (UniProt O75334), the log2 fold change is 0.054 (inactive).
In the case of PTP4A1 (UniProt Q93096), the log2 fold change was -0.041 (inactive).
Take PDXDC1 (UniProt Q6P996): the log2 fold change is 0.008 (inactive).
Regarding PRKCSH isoform 2 (UniProt P14314), the log2 fold change is -0.159 (inactive).
Take POLD3 (UniProt Q15054): the log2 fold change is 0.004 (inactive).

Compound in another assay: CC[C@@H]1C(=O)N(C)c2cnc(Nc3ccc(C(=O)NC4CCN(C)CC4)cc3OC)nc2N1C1CCCC1
The description is as above. The procedure, abridged:
as §1
As to PDCD10 (UniProt Q9BUL8), the log2 fold change is -0.012 (inactive).
In the case of PGPEP1 (UniProt Q9NXJ5), the log2 fold change is -0.091 (inactive).
Turning to PRIM1 (UniProt P49642), the log2 fold change is -0.089 (inactive).
On the same count and under the same terms, the figure for PPP1R8 (UniProt Q12972) is 0.08 (inactive).
PELO (UniProt Q9BRX2): the log2 fold change is -0.115 (inactive).
PDCD6IP isoform 2 (UniProt Q8WUM4): the log2 fold change was -0.036 (inactive).
In the case of PTGES2 (UniProt Q9H7Z7), the log2 fold change is -0.108 (inactive).
As for PYURF (UniProt Q96I23), the log2 fold change was 0.103 (inactive).
On to PMPCA (UniProt Q10713), for which the log2 fold change was -0.039 (inactive).
On to POLA1 (UniProt P09884), for which the log2 fold change is 0.021 (inactive).
PHKG2 (UniProt P15735): the log2 fold change is 0.074 (inactive).
Regarding PRKACB isoform 2 (UniProt P22694), the log2 fold change was -0.021 (inactive).
Same read-out and setting: the figure for POLB (UniProt P06746) is -0.013 (inactive).
Regarding PTPN1 (UniProt P18031), the log2 fold change is -0.029 (inactive).
With PRPH isoform 2 (UniProt P41219), the log2 fold change is -0.102 (inactive).
As to PKN1 isoform 2 (UniProt Q16512), the log2 fold change is 0.013 (inactive).
Consider PPP4R2 (UniProt Q9NY27), for which the log2 fold change is 0.057 (inactive).
Same read-out and setting: the figure for PEF1 (UniProt Q9UBV8) is 0.033 (inactive); for PXMP4 (UniProt Q9Y6I8) it is -0.035 (inactive); for POLR3E (UniProt Q9NVU0) it is 0.018 (inactive).
With PRKRA (UniProt O75569), the log2 fold change is -0.082 (inactive).
As to PTK2 (UniProt Q05397), the log2 fold change was 0.352 (inactive).
Turning to PLIN2 (UniProt Q99541), the log2 fold change is 0.033 (inactive).
As for PHACTR4 isoform 2 (UniProt Q8IZ21), the log2 fold change is 0.065 (inactive).
Consider PTGR2 (UniProt Q8N8N7), for which the log2 fold change was 0.056 (inactive).
With PRMT5 (UniProt O14744), the log2 fold change is 0.02 (inactive).
PCYT1B (UniProt Q9Y5K3): the log2 fold change is 0.046 (inactive).
Still for that read-out and setting: the figure for POC5 (UniProt Q8NA72) is 0.17 (inactive); for PFKP (UniProt Q01813) it is -0.005 (inactive).
Take PDF (UniProt Q9HBH1): the log2 fold change was -0.118 (inactive).
Turning to PYCR2 (UniProt Q96C36), the log2 fold change was 0.036 (inactive).
Consider PDE2A (UniProt O00408), for which the log2 fold change was -0.215 (inactive).
PRKACA (UniProt P17612): the log2 fold change is 0.095 (inactive).
The same measure, in the same setting: the figure for PTPN2 (UniProt P17706) is -0.028 (inactive).
For the target PPFIA2 (UniProt O75334), the log2 fold change was 0.01 (inactive).
As for PTP4A1 (UniProt Q93096), the log2 fold change was 0.017 (inactive).
Take PDXDC1 (UniProt Q6P996): the log2 fold change is 0.03 (inactive).
In the case of PRKCSH isoform 2 (UniProt P14314), the log2 fold change is 0.03 (inactive).
Same read-out and setting: the figure for POLD3 (UniProt Q15054) is -0.014 (inactive).

For the origin of these results see the supplement of paper PMC10849652.
